# Bioassay records from PubChem BioAssay.
# Most compounds without a hit are left out; they make up all but 3.4% or so of the library.
# TEAD-YAP block: TEAD-YAP interaction inhibition | HEK-TIYL cells, TEAD-Gal4/YAP UAS-luciferase luminescence | inhibition, % at 9.12 µM | hit rate 1.4% among 640,000 | AID 1259422; in the data active means inhibition above about 32%;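 further: 0% = median of test compound wells and 100% = reference inhibitor wells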
# FBW7 activator: human FBW7 E3 ligase activation, primary screen | Q969H0 | AlphaScreen FBW7–phospho-cyclin E peptide binding, activator screen | normalized activity (activation), % at 26.1 µM | hit rate 0.13% among 650,000; in the data active means normalized activity above about 1.9%;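 further: purified mutant Fbw7 with reduced substrate affinity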
# MITF primary: blocks human microphthalmia-associated transcription factor; inhibition, % at 2.6 µM; AlphaScreen MITF homodimerization, bead proximity signal; hit rate 0.91% among 650,000; in the data active means inhibition above about 50%;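 further: 0% = vehicle wells with protein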
# Target sequence (O75030 whole entry, looked up): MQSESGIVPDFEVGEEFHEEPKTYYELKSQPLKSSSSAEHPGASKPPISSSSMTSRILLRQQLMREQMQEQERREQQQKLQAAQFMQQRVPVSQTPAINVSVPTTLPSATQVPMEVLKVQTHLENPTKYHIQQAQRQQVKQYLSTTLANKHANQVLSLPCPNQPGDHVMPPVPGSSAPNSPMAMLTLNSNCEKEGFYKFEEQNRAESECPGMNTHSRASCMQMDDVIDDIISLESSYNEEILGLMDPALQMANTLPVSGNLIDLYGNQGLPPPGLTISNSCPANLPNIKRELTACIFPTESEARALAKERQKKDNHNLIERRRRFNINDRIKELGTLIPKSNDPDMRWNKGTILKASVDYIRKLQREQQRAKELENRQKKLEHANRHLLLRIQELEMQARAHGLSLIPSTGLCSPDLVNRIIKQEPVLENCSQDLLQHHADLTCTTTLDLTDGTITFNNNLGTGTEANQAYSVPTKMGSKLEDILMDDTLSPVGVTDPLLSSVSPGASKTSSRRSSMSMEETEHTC
# GPR151 ag: human GPR151 activation; PathHunter beta-arrestin GPR151 cells, luminescence; activation, % at 11.2 µM; hit rate 1% among 650,000; in the data active means activation above about 4.9%;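 further: 0% = median of compound wells and 100% = cells with positive control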
# MITF confirm: human MITF inhibition, confirmation | AID 1259372 | shares compounds with MITF primary | hit rate 16% among 4,700 | inhibition, % at 2.6 µM | AlphaScreen MITF homodimerization, biotin/His-MITF beads;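 active means inhibition above a cutoff derived from the DMSO control wells, cut at about 28% in these data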;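 further: 0% = MITF dimer wells with DMSO only; inhibitors lower the bead chemiluminescence by keeping MITF from dimerizing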
# AlphaScreen DR: AlphaScreen optical interference, dose response counter-screen; shares compounds with MITF primary; AID 1259373; AlphaScreen optical interference counterscreen, cell-free; IC50, µM; hit rate 6% among 480; call rule not given here
# AlphaScreen intf2: AlphaScreen optical interference, counter-screen. shares compounds with MITF primary. LysRS AlphaScreen counterscreen, signal interference, triplicate. inhibition, % at 2.6 µM. hit rate 7.6% among 4,700. AID 1259376;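 active means inhibition above a cutoff derived from the DMSO control wells, cut at about 30% in these data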
# Starred values were filed as active, the others as inactive; . = no result shown.
SMILES,TEAD-YAP block,FBW7 activator,MITF primary,GPR151 ag,MITF confirm,AlphaScreen intf2,others
CCCN(CCC)c1ccc(C2NC(=O)c3c(sc(C)c3C)N2)cc1 (stereo unspecified),14.7,-0.1,7.6,-1.3,.,.,
COc1ccc(CN2CCN(C(=O)c3ccc([N+](=O)[O-])cc3)CC2)cc1,6.8,0.1,59.8*,-1.4,-20.3,2.2,
NC(=S)N/N=C/c1ccccc1OC(=O)c1cc([N+](=O)[O-])cc([N+](=O)[O-])c1,2.7,-0.1,59.4*,-1.4,29.8*,53.2*,
CCC(c1nnc(SCC(=O)N(C)C)o1)N(C)C (stereo unspecified),6.4,-0.3,80.8*,0.6,7.3,15.0,
COc1ccc(CN2CCC(C(=O)NC(C)C)CC2)c(OC)c1OC,-9.8,-0.1,71.2*,0.5,-13.3,-5.3,
CC1CCCN(C2CCN(Cc3ccc(Cl)cc3)CC2)C1 (stereo unspecified),-12.6,-0.1,56.3*,0.5,6.1,1.5,
O=C(Oc1ccccc1N(C(=O)c1ccccc1)S(=O)(=O)c1ccccc1)c1ccccc1,-9.6,-0.1,-0.1,-0.6,.,.,
O=C(CCC/C=C\C[C@@H]1[C@@H](/C=C/[C@@H](O)CCc2ccccc2)[C@H](O)C[C@@H]1O)NC(CO)CO,.,.,-17.5,1.0,.,.,
CCc1ccccc1NC(=O)c1ccc(CNc2c(N3CCCC3)c(=O)c2=O)cc1,3.1,0.0,-1.1,1.2,.,.,
COc1ccc(CN2CCCC(C(=O)N3CCCCC3)C2)c(OC)c1OC (stereo unspecified),7.5,0.1,75.4*,0.4,-14.4,-11.2,
CC1CC(C)CN(C(=O)c2cn(C)c3ccc(S(=O)(=O)N4CCOCC4)cc3c2=O)C1 (stereo unspecified),-2.6,-0.1,6.2,0.0,.,.,
CCOc1ccc(C2C(C#N)=C(N)OC3=C2C(=O)CCC3)cc1 (stereo unspecified),-5.8,-0.4,54.2*,-0.3,3.3,-3.8,
N#Cc1cnc(-c2ccccc2O)[nH]c1=O,-7.5,0.5,21.2,-2.8,.,.,
CN(C)CCCN(CCCN(C)C)Cc1ccc(F)c(Br)c1,3.8,-0.1,52.9*,1.2,-13.2,-3.9,
COC(=O)c1sc(NC(=O)c2ccccc2Cl)c(C#N)c1C,0.7,0.1,-8.7,-0.2,.,.,
COc1ccc(Nc2c(-c3ccc(C)cc3)c(=O)c2=O)cc1,-5.5,0.0,-8.4,0.5,.,.,
CN(Cc1ccc(C(=O)NCc2ccccc2Cl)c(=O)[nH]1)Cc1nccn1C,2.0,-0.1,51.6*,-0.7,37.7*,77.6*,
COc1cc(CN2CCN(C(=O)CC(C)C)CC2)cc(OC)c1,2.2,-0.1,52.7*,0.5,10.9,9.7,
CC1CCN(Cc2ccc(-c3nnn(CC(=O)Nc4ccc(F)cc4)n3)cc2)CC1,-0.3,0.1,87.9*,-0.1,9.6,15.6,
Cc1ccc(C(=O)NN=C2CCN(C)CC2)cc1,-9.9,0.0,-19.8,0.0,.,.,
CCn1c(/C=C2/C(=O)Nc3ccccc32)nc2ccccc2c1=O,5.1,0.2,3.4,1.9,.,.,
Cc1cc(C2=NNC(=NCc3ccccc3)SC2)c(C)n1C,0.9,0.8,6.9,-0.8,.,.,
c1ccc2c(CN3CCN(Cc4c[nH]c5ccccc45)CC3)cccc2c1,17.5,0.0,74.5*,0.6,-7.1,7.4,
COc1ccccc1CN1CCN(Cc2cccc3ccccc23)CC1,6.6,-0.3,85.5*,-1.9,3.8,11.8,
O=C(COC(=O)C1CC1)NCc1cccs1,2.4,0.1,15.6,0.2,.,.,
SMILES,TEAD-YAP block,FBW7 activator,MITF primary,GPR151 ag,MITF confirm,AlphaScreen intf2,others
O=S(=O)(c1cccc(S(=O)(=O)N2CCN(Cc3ccccc3)CC2)c1)N1CCCC1,6.5,0.0,53.1*,0.6,8.8,13.9,
CSCCC(=O)N1CCCC(C(=O)Nc2ccc(-c3cccc(F)c3)cc2)C1 (stereo unspecified),-7.1,0.3,5.0,2.1,.,.,
COc1cc(NC(=O)c2ccnc(N3CCN(c4ccccn4)CC3)c2)cc(OC)c1OC,14.1,0.0,4.5,-0.2,.,.,
O=C(O)c1ccc(-n2cccc2/C=C2/NC(=O)N(c3ccc(Cl)cc3)C2=O)cc1,-14.5,-0.1,55.2*,-0.5,73.9*,33.8*,
COc1cccc(C(=O)N2CCN(Cc3ccc(OC)cc3OC)CC2)c1,6.1,0.7,52.6*,0.0,-1.8,-2.7,
CC(Sc1nc(-c2ccccc2)cc(C(F)(F)F)n1)C(N)=O (stereo unspecified),13.3,1.4,54.0*,0.8,0.6,1.6,
O=C(CN1C(=O)c2ccccc2C1=O)Oc1c(-c2ccccc2)oc2ccccc2c1=O,-28.8,-0.2,-6.2,-0.4,.,.,
O=C1C=C(Nc2cccc(C(=O)O)c2)c2ccccc2C1=O,2.4,-0.2,3.0,1.1,.,.,
